The campaign covered roughly 39,000 compounds. About 220 (0.56%) showed activity. The sample holds actives, similar compounds and a random draw of the others, so the mix is not that of the screen. Values without a mark were called inactive.
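Further: Wild-type cells incubated without shaking, value is the mean of two biological replicates.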

In the experiment the test system is Escherichia coli K-12 BW25113. In words: relative growth (OD600 normalised to plate interquartile mean) (fraction); higher = less growth inhibition, active = 0.2 or less. The conditions noted are these: 50 µM; LB; incubation time: overnight (16-24 h).
For the molecule `COc1ccc(-c2c(C)oc3ccc(Cl)cc23)cc1`, the relative growth was 0.992.

Consider `Cc1noc(C)c1NC(=O)Nc1cccc2c1O[C@@H](CN(C)Cc1ccc(Oc3ccccc3)cc1)[C@H](C)CN([C@H](C)CO)C2=O`, for which the relative growth is 0.995.

For the molecule `CCn1cc(C(=O)O)c(=O)c2cnc(N3CCNCC3)nc21`, the relative growth was 0.05 (active).

As for `Cc1ccc(S(=O)(=O)N[C@H]2CC[C@H](CC(=O)N3CCC(Cc4ccccc4)CC3)O[C@H]2CO)cc1`, the relative growth is 1.02.

With `C[C@@H]1CN([C@H](C)CO)C(=O)c2cc(NS(=O)(=O)c3ccc(F)cc3)ccc2O[C@H]1CN(C)S(=O)(=O)c1cn(C)cn1`, the relative growth is 1.04.

Turning to `O=C(C[C@H]1C[C@@H]2c3cc(NC(=O)Cc4ccncc4)ccc3O[C@@H]2[C@@H](CO)O1)NCCN1CCCCC1`, the relative growth is 0.983.

Regarding `CCOC(=O)CCn1cc(F)c(=O)[nH]c1=O`, the relative growth was 0.986.

As to `COc1ccc2c(c1OC)C(=O)OC2C1c2c(cc3c(c2OC)OCO3)CCN1C.Cl` (stereo not given), the relative growth is 0.0513 (active).

With `C[C@H]1CN([C@@H](C)CO)C(=O)Cc2cc(NC(=O)CCCCCC(=O)Nc3ccccc3N)ccc2O[C@H]1CN(C)C(=O)Nc1ccc(C(F)(F)F)cc1`, the relative growth is 0.958.

For the molecule `NCC1OC(OC2C(N)CC(N)C(O)C2OC2OC(CO)C(O)C2O)C(N)C(O)C1O.O=S(=O)(O)O` (stereo not given), the relative growth was 0.78.

As for `CCn1nc(C(=O)O)c(=O)c2cc3c(cc21)OCO3`, the relative growth is 0.0537 (active).

Turning to `CC(C)NC(=O)N(C)C[C@@H]1Oc2c(NC(=O)C3CCOCC3)cccc2C(=O)N([C@@H](C)CO)C[C@H]1C`, the relative growth was 0.977.

Turning to `C[C@]1(C(=O)NCc2ccccc2)c2ccccc2C(=O)N(Cc2ccc(OC(F)(F)F)cc2)[C@H]1c1ccc(CO)cc1`, the relative growth was 0.983.

On to `C[C@@H]1CN([C@@H](C)CO)C(=O)Cc2cc(NC(=O)Cc3ccccc3)ccc2O[C@@H]1CN(C)Cc1ccc(Oc2ccccc2)cc1`, for which the relative growth was 0.987.

On to `O=[N+]([O-])c1ccc(O)c2ncccc12`, for which the relative growth is 0.0542 (active).

Take `CCCCC(O)c1ccccc1` (stereo not given): the relative growth is 0.973.

With `O=c1[nH]c(=O)n([C@H]2C[C@H](O)[C@@H](CO)O2)cc1CO`, the relative growth was 1.04.

In the case of `CN[C@H]1CC[C@@H](c2ccc(Cl)c(Cl)c2)c2ccccc21`, the relative growth is 0.868.

For `C[C@@H]1CN([C@H](C)CO)C(=O)c2cc(-c3cccc(C(=O)N(C)C)c3)cnc2O[C@@H]1CN(C)S(=O)(=O)c1ccccc1`, the relative growth was 0.987.

On to `Cc1ccc(S(=O)(=O)N(C)C[C@@H]2Oc3c(NC(=O)Nc4cccc5ccccc45)cccc3C(=O)N([C@H](C)CO)C[C@@H]2C)cc1`, for which the relative growth is 1.

For `Oc1ccc(Cl)c2cccnc12`, the relative growth is 0.0534 (active).

Take `Cn1cnc(S(=O)(=O)N2C[C@@H](O)COC[C@H]3O[C@@H](CC(=O)N4CCN(c5ccccc5)CC4)CC[C@@H]32)c1`: the relative growth was 1.02.

Consider `C[C@@H]1CN([C@@H](C)CO)C(=O)c2cc(NC(=O)Nc3ccc(C(F)(F)F)cc3)ccc2O[C@@H]1CN(C)S(=O)(=O)c1ccc(Cl)cc1`, for which the relative growth was 1.04.

`O=c1[nH]c(=O)n([C@@H]2C[C@@H](O)[C@@H](CO)O2)cc1F`: the relative growth is 0.0303 (active).

As for `CC(NCCCc1cccc(C(F)(F)F)c1)c1cccc2ccccc12.Cl` (stereo not given), the relative growth was 0.0467 (active).

As to `O=C1CN(/N=C/c2ccc([N+](=O)[O-])o2)C(=O)N1`, the relative growth was 0.031 (active).

Take `O=c1[nH]c(=O)n([C@H]2C[C@H](O)[C@@H](CO)O2)cc1Br`: the relative growth is 0.944.

Take `CNC[C@H]1Oc2cc(C#CCN(C)C)ccc2S(=O)(=O)N([C@H](C)CO)C[C@@H]1C`: the relative growth is 1.02.

Regarding `COc1ccc2cc1Oc1ccc(cc1)CC1c3c(cc4c(c3Oc3cc5c(cc3OC)CCN(C)C5C2)OCO4)CCN1C` (stereo not given), the relative growth is 0.844.

In the case of `Nc1nnc(C(=O)c2ccccc2N)s1`, the relative growth was 0.951.

Consider `NC(=O)NN=Cc1ccc([N+](=O)[O-])o1`, for which the relative growth is 0.0474 (active).

As for `CC(C)NC(=O)Nc1ccc2c(c1)C(=O)N([C@H](C)CO)C[C@H](C)[C@@H](CN(C)CC1CCCCC1)OCCCC[C@@H](C)O2`, the relative growth is 0.975.

As for `Fc1cccc2c(Cl)ccnc12`, the relative growth is 0.976.

Consider `CCNC(=O)[C@@H]1[C@@H](CO)[C@@H]2Cn3c(ccc(-c4cccc(C(=O)N(C)C)c4)c3=O)[C@H]1N2`, for which the relative growth is 1.02.

With `CO[C@@H]1CN(C)C(=O)c2ccc(NS(C)(=O)=O)cc2OC[C@H](C)N(S(C)(=O)=O)C[C@H]1C`, the relative growth is 0.991.

On to `COc1ccc(S(=O)(=O)Nc2cccc3c2O[C@@H](CN(C)C(=O)NC(C)C)[C@H](C)CN([C@H](C)CO)C3=O)cc1`, for which the relative growth was 0.978.

Turning to `CO[C@H]1/C=C\O[C@@]2(C)Oc3c(C)c(O)c4c(O)c(c(/C=N/N=C/N5CCCCC5)c(O)c4c3C2=O)NC(=O)/C(C)=C\C=C/[C@H](C)[C@H](O)[C@@H](C)[C@@H](O)[C@@H](C)[C@H](OC(C)=O)[C@@H]1C`, the relative growth was 0.65.

As to `CC1=C(C(=O)O)N2C(=O)[C@@H](NC(=O)[C@@H](N)c3ccc(O)cc3)[C@H]2SC1`, the relative growth was 0.999.

As to `COCCOC(=O)N1C(=O)[C@@]2(c3cc(C#CCCO)ccc31)[C@H](C(=O)Nc1nc3ccccc3s1)[C@H]1C(=O)O[C@H](c3ccccc3)[C@H](c3ccccc3)N1[C@@H]2c1ccc(O)cc1`, the relative growth is 1.02.

Regarding `O=C(Cn1nnc2ccccc2c1=O)Nc1nnc[nH]1`, the relative growth is 0.982.

For `O=C1C[C@]2(c3ccc([N+](=O)[O-])cc3)C(=O)N(C3CC3)c3cc(CO)ccc3[C@H]2N1CC12CC3CC(CC(C3)C1)C2`, the relative growth was 1.01.

For `CC(C)(O/N=C(\C(=O)N[C@@H]1C(=O)N2C(C(=O)O)=C(C[n+]3ccccc3)CS[C@H]12)c1csc(N)n1)C(=O)O`, the relative growth is 0.0433 (active).

In the case of `COc1ccc(NC(=O)N(C)C[C@@H]2OCCCC[C@@H](C)Oc3ccc(NC(=O)Nc4ccccc4)cc3C(=O)N([C@H](C)CO)C[C@@H]2C)cc1`, the relative growth is 1.01.

As to `C[C@@H]1CN([C@H](C)CO)S(=O)(=O)c2ccc(Br)cc2O[C@@H]1CN(C)C(=O)NC1CCCC1`, the relative growth is 0.989.

Turning to `C[C@H](CO)N1C[C@H](C)[C@@H](CN(C)Cc2ccccc2)OCCCC[C@H](C)Oc2ccc(NC(=O)CCC(F)(F)F)cc2C1=O`, the relative growth was 0.999.

Consider `OC[C@@H]1CN(CCN2CCOCC2)C[C@H](n2cnc3c(NC4CCC4)ncnc32)O1`, for which the relative growth is 0.936.

As to `Cc1ccc(S(=O)(=O)O)cc1.NC1CCN(c2nc3c(cc2F)c(=O)c(C(=O)O)cn3-c2ccc(F)cc2F)C1.O` (stereo not given), the relative growth was 0.0925 (active).

As to `CO[C@@H]1CN(C)C(=O)c2ccc(NC(=O)C3CCOCC3)cc2OC[C@@H](C)N(CC2CCOCC2)C[C@H]1C`, the relative growth was 1.02.

Turning to `COc1ccc(S(=O)(=O)Nc2ccc3c(c2)C(=O)N([C@@H](C)CO)C[C@H](C)[C@H](CN(C)S(=O)(=O)c2ccc(F)cc2)O3)cc1`, the relative growth was 1.

Take `Cc1ccc(S(=O)(=O)Nc2ccc3c(c2)C(=O)N([C@@H](C)CO)C[C@H](C)[C@@H](CN(C)S(=O)(=O)c2cn(C)cn2)O3)cc1`: the relative growth was 0.932.

For `CCCCCCCCCCCCCCCC(=O)OCC(NC(=O)C(Cl)Cl)C(O)c1ccc([N+](=O)[O-])cc1` (stereo not given), the relative growth is 0.559.

Regarding `COc1ccc(NC(=O)Nc2ccc3c(c2)C(=O)N([C@H](C)CO)C[C@@H](C)[C@@H](CN(C)S(=O)(=O)c2cccs2)OCCCC[C@@H](C)O3)cc1`, the relative growth was 1.02.

As to `CC(=O)O.N=C(N)NN=Cc1c(Cl)cccc1Cl`, the relative growth was 0.885.

For `C[C@H](CO)N1C[C@H](C)[C@@H](CN(C)S(C)(=O)=O)OCc2cnnn2CCCC1=O`, the relative growth is 1.07.

As to `Cc1noc(C)c1NC(=O)N(C)C[C@@H]1Oc2c(NC(=O)c3ccncc3)cccc2C(=O)N([C@H](C)CO)C[C@@H]1C`, the relative growth was 1.

`C[C@@H]1CCCCO[C@@H](CN(C)C(=O)Nc2ccc3c(c2)OCO3)[C@H](C)CN([C@H](C)CO)C(=O)c2cc(NS(=O)(=O)c3ccc(F)cc3)ccc2O1`: the relative growth was 1.01.

With `C[C@H](CO)N1C[C@H](C)[C@H](CN(C)S(C)(=O)=O)Oc2c(NC(=O)c3ccc(-c4nccs4)cc3)cccc2C1=O`, the relative growth was 0.995.

On to `C[C@@H]1CCCCO[C@H](CN(C)C(=O)Nc2ccccc2)[C@H](C)CN([C@@H](C)CO)C(=O)c2cc(NC(=O)c3ccccc3)ccc2O1`, for which the relative growth was 0.982.

With `Cc1noc(C)c1NC(=O)N(C)C[C@@H]1OCCCC[C@@H](C)Oc2ccc(NC(=O)Cc3ccccc3)cc2C(=O)N([C@@H](C)CO)C[C@H]1C`, the relative growth was 0.958.

Take `CN(C)c1ccc(O)c2c1C[C@H]1C[C@H]3[C@H](N(C)C)C(=O)C(C(N)=O)=C(O)[C@@]3(O)C(=O)[C@H]1C2=O`: the relative growth was 0.184 (active).

Take `CN[C@H]1CN(c2ccc3c(=O)c(C(=O)O)cn(-c4nccs4)c3n2)C[C@@H]1OC`: the relative growth was 0.0372 (active).

Consider `CN(C)CC(=O)N[C@@H]1C=C[C@H](CC(=O)O)O[C@H]1CO`, for which the relative growth was 0.997.

`Nc1nc(/C(=N/O)C(=O)N[C@@H]2C(=O)N3C(C(=O)O)=C(/C=C4\CCN([C@@H]5CCNC5)C4=O)CS[C@H]23)ns1`: the relative growth was 0.0367 (active).

Turning to `CN[C@@H]1[C@@H](O[C@H]2O[C@H](CO)[C@@H](N)[C@H](O)[C@H]2O)O[C@H]2C[C@@H](N)[C@H](O[C@H]3[C@H](O)[C@@H](O)[C@H](N)C[C@@H]3N)O[C@@H]2[C@@H]1O`, the relative growth was 0.978.

Turning to `O=C(C[C@@H]1CC[C@@H](NS(=O)(=O)c2ccc(F)cc2)[C@@H](CO)O1)N1CCC(Cc2ccccc2)CC1`, the relative growth was 0.987.

Values taken from the supplement of paper PMC9446081.
